Data: PubChem BioAssay (Tox21)
Unmarked numbers belong to inactive results. Active and inactive are the calls of the source. The call rests on the fitted dose curve; in most records, active means well fitted curve in the direction sought with a large enough effect in the repeat runs; inconclusive means weak or mixed curves; inactive means flat fitted curve, though single readings scatter.
On the % scale 0 is the no-effect control and ±100 the full control effect.

Assay: qHTS assay to test for compound auto fluorescence at 535 nm (green) in HEK293 cell free culture (AID 720682)
Settings: cell-free medium, green autofluorescence 485/535 nm, active compounds read high; series mostly up to 91.3 µM; activity change: at the top concentration
Description: U.S. Tox21 Program National Center for Advancing Translational Sciences [NCATS] NIH Chemical Genomics Center [NCGC] U.S. Environmental Protection Agency [EPA] National Institutes of Environmental Health Sciences [NIEHS] National Toxicology Program [NTP] U.S. Food and Drug Administration [FDA] Tox21 Assay Overview: Compound auto fluorescence often interferes with screening of the compound library against various biological targets and signaling pathways. Some of these compounds may have fluorophoric properties. Such properties may interfere with the assay outputs resulting in false positives and/or negatives. To decrease such complications and ensure the compound activities are relevant in terms of biological response, the Tox21 10K compound library was screened for auto fluorescence. From the fluorophores used as reporter signals in our screening assays, the auto fluorescence equivalencies of compounds against three fluorophores have been evaluated: Triamterene, Fluorescein and Rose Bengal sodium for blue, green and red fluorescence, respectively. The fluorescence intensities were measured using Excitation/Emission wavelengths at 405/460nm, 485/535nm and 540/590nm for blue, green and red labels, respectively. This assay includes the green fluorescence data.
Tox21 Assay Protocol Summary: 5 uL of culture medium (DMEM containing 10% FBS) per well was dispensed into black wall/clear bottom 1536-well plates using a Multidrop Combi Dispenser (ThermoFisher Scientific, Waltham, MA). After 23 nL compound or DMSO vehicle was transferred into assay plate by a pintool work station (Kalypsys, San Diego, CA), fluorescence intensities in the assay plates were measured by an Envision (PerkinElmer, Shelton, CT) plate reader using three labels for measuring blue, green and red fluorescence at […] 460, 535 and 590nm respectively.
With CN(C)CC/C=C1/c2ccccc2COc2ccc(CC(=O)O)cc21 the “activity change” value was -0.0241% [at 46 µM].
For CC1=C(O)C(=O)C(C)O1 (stereo not given), the “activity change” value was -0.0308% [at 95.7 µM].
In the case of CC(CO)(CO)CO, the “activity change” value is reported as 0.0325% [at 95.7 µM].
With CCCCCCCCCOC(=O)CCCCC(=O)OCCCCCCC the “activity change” value was 0.0882%.
With O=C(O)CCCCCC(=O)O the “activity change” value was -0.0013%.
For O=C(CCCCC(=O)Nc1c(I)cc(I)c(C(=O)O)c1I)Nc1c(I)cc(I)c(C(=O)O)c1I, the “activity change” value was -0.095% [at 46 µM].
With CC1OCCC1=O (stereo not given) the “activity change” value was 0.0039%.
For CC(S)C(C)S (stereo not given), the “activity change” value was -0.0278% [at 95.7 µM].
For CO[Si](CCCn1c(=O)n(CCC[Si](OC)(OC)OC)c(=O)n(CCC[Si](OC)(OC)OC)c1=O)(OC)OC, the “activity change” value was 0.0852%.
With COc1cc2c(cc1OC)C(=O)C(CC1CCN(Cc3ccccc3)CC1)C2 (stereo not given) the “activity change” value was -0.0351% [at 46 µM].
In the case of CCC/C=C(\C=O)CC, the “activity change” value is reported as -0.151%.
For CC1(C)O[C@H]2CC(=O)OC[C@]23[C@H]2CC[C@@]4(C)[C@H](c5ccoc5)OC(=O)[C@H]5O[C@]54[C@]2(C)C(=O)C[C@@H]13, the “activity change” value was 0.007% [at 46 µM].
With CC(C)OC(=O)OCOP(=O)(CO[C@H](C)Cn1cnc2c(N)ncnc21)OCOC(=O)OC(C)C the outcome was “inactive”.
With Cc1c(NC(=O)c2cccnc2)c(=O)n(-c2ccccc2)n1C the activity change was 0.0113% [at 18.6 µM].
For C=CCN1C[C@H](C(=O)N(CCCN(C)C)C(=O)NCC)C[C@@H]2c3cccc4[nH]cc(c34)C[C@H]21, the “activity change” value was 0.0089% [at 46 µM].
With OCC1CCC(CO)CC1 (stereo not given) the “activity change” value was 0.117%.
With CCCC(CC)c1ccccc1 (stereo not given) the “activity change” value was -0.0337%.
In the case of CCO, the “activity change” value is reported as -0.0562% [at 95.7 µM].
In the case of CC(=O)CCC1=C(C)CCCC1(C)C, the “activity change” value is reported as 0.0315%.
With C=CCSSCCC the “activity change” value was -0.0624%.
For COC(=O)CCCCC(=O)O, the “activity change” value was -0.0964%.
For O=C1c2ccccc2C(=O)c2cc(Cl)ccc21, the activity change was -0.0107% [at 3.72 µM].
With CC(O)CC(C)O (stereo not given) the “activity change” value was -0.09%.
With CCCSSCCC the “activity change” value was -0.0152%.
In the case of CO/N=C(/C(=O)N[C@@H]1C(=O)N2C(C(=O)[O-])=C(C[n+]3ccn4ncccc43)CS[C@H]12)c1nsc(N)n1, the outcome is reported as “inactive”.
For C=CCCCCCCCC, the “activity change” value was 0.0836%.
For CC1c2ccccc2CN1NC(=O)c1ccc(Cl)c(S(N)(=O)=O)c1 (stereo not given), the “activity change” value was -0.0524% [at 46 µM].
For CC(=O)OCC(=O)Nc1cc(C#N)cc(NC(=O)COC(C)=O)c1Cl, the “activity change” value was -0.0592% [at 46 µM].
For Cn1c(=O)c2[nH]c(Br)nc2n(C)c1=O, the “activity change” value was -0.118% [at 46 µM].
In the case of CCCCCC/C=C/C(=O)OC, the “activity change” value is reported as 0.121%.
For CC(=O)CCc1ccc(OC(C)=O)cc1, the “activity change” value was -0.0111%.
With C[C@@H](O)C(=O)O the “activity change” value was -0.0714% [at 95.7 µM].
For Cc1ccc(C(=O)O)cc1[N+](=O)[O-], the “activity change” value was -0.0004%.
For CCCCCCCCCCCCCCCCCCOCCO, the activity change was -0.0191% [at 18.6 µM].
In the case of CCC[C@@H]1C[C@@H](C(=O)N[C@@H]([C@H]2O[C@H](SC)[C@H](O)[C@@H](O)[C@H]2O)[C@@H](C)O)N(C)C1, the “activity change” value is reported as -0.511% [at 46 µM].
In the case of COC(C)(OC)OC, the “activity change” value is reported as -0.0119%.
For CCCCCCCCCCOC(C)=O, the “activity change” value was 0.0577%.
With CC(C)Nc1ccccc1 the “activity change” value was 0.0098%.
For C=CC(=O)CCCCC, the “activity change” value was 0.127% [at 95.7 µM].
For CCCC(=O)OC/C=C(\C)CCC=C(C)C, the “activity change” value was 0.0345%.
